Results filed as inconclusive are left out. Calls of active or inactive are those of the source. Unless noted, calls follow the shape of the full dose curve.
Tests used:
[1] = Nuclear factor erythroid 2-related factor 2/antioxidant responsive element (Nrf2/ARE) small molecule agonists: qHTS cell viability counter screen in human keratinocytes (AID 1919968; active = well fitted curve in the direction sought with a large enough effect in the repeat runs; an effect the other way counts as inactive or inconclusive; also: nearly all actives have a fitted effect of over 55% in size)
Procedure, shortened: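 CellTiter-Fluor fluorescence, read 1 h after reagent, gave viability in the same wells as the ARE-luciferase assay. KeratinoSens cells (1,500/well) had 23 h compound exposure at 37 C/5% CO2 following 5 h plating.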

[2] = Nuclear factor erythroid 2-related factor 2/antioxidant responsive element (Nrf2/ARE) small molecule agonists: luciferase reporter gene qHTS assay in human keratinocytes (AID 1919969); also: nearly all actives have a fitted effect of over 35% in size
[3] = target: Gonadotropin-releasing hormone receptor (Homo sapiens) (UniProt P30968); test: Human gonadotropin-releasing hormone receptor (GnRHR) small molecule agonists, calcium flux assay in GnRHR-HEK293 cells (AID 1920063); also: nearly all actives have a fitted effect of over 35% in size
Procedure, shortened: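 Agonist mode: compounds at 15 concentrations, in triplicate, went onto calcium dye-loaded GnRHR-HEK293 cells. Intracellular calcium was then followed as 480/540 nm fluorescence at 1 s intervals over 3 min.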

[4] = target: KiSS-1 receptor (Homo sapiens) (UniProt Q969F8); test: Human kisspeptin (KISS1R) small molecule agonists, calcium flux assay in KISS1R-HEK293 cells (AID 1920064; active = well fitted curve in the direction sought with a large enough effect in the repeat runs; an effect the other way counts as inactive or inconclusive)
Procedure, shortened: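 Agonist mode: intracellular calcium rise tracked at 1 s intervals over 3 min (480/540 nm) immediately after compound addition to dye-loaded KISS1R-HEK293 stable cells. Each compound tested at 15 concentrations in triplicate.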

[5] = G protein-coupled receptor (GPCR) small molecule agonists, calcium flux assay: HEK293 wild type cell line counter screen (AID 1920065)
Procedure, shortened: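 Calcium flux counter screen: compound added in agonist mode at 15 concentrations in triplicate to dye-loaded parental HEK293 cells. Fluorescence (480/540) read kinetically for 3 min; ATP served as positive control.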

[6] = p53 small molecule agonists, cell-based qHTS assay with human liver microsomes (AID 1963577);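 also: p53 response element beta-lactamase reporter cells with liver microsomes plus NADPH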
Procedure, shortened: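 HLM-supplemented p53RE-bla reporter assay: 16 h compound exposure at 37 C, microsomes and NADPH each 0.5 mg/mL final, read by fluorescence intensity.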

[7] = p53 small molecule agonists, cell-based qHTS assay with rat liver microsomes (AID 1963578)
Procedure, shortened: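 Quantitative HTS of the Tox21 10K library: p53RE-bla cells, rat liver microsomes plus NADPH at 0.5 mg/mL final each, 16 h at 37 C, beta-lactamase fluorescence detection.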

[8] = p53 small molecule agonists, cell-based qHTS assay with human liver microsomes: qHTS cell viability counter screen (AID 1963579); also: nearly all actives have a fitted effect of over 45% in size
Procedure, shortened: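 Viability of p53RE-bla cells is measured as CellTiter-Glo luminescence following a 16 h, 37 C incubation with compound, liver microsomes from human donors and NADPH.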

[9] = p53 small molecule agonists, cell-based qHTS assay with rat liver microsomes: qHTS cell viability counter screen (AID 1963580); also: nearly all actives have a fitted effect of over 45% in size
Procedure, shortened: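 Rat liver microsome (0.5 mg/mL final) and NADPH (0.5 mg/mL final) co-incubation with compounds for 16 h at 37 C on HCT-116 p53RE-bla cells; cytotoxicity taken from intracellular ATP luminescence.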

[10] = target: 5-hydroxytryptamine receptor 2A (Homo sapiens) (UniProt P28223); test: 5-hydroxytryptamine receptor 2A (HTR2A) small molecule antagonists, cell-based qHTS assay (AID 1963586); also: nearly all actives have a fitted effect of over 45% in size
Procedure, shortened: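 CHO cells stably expressing human HTR2A were plated for 18 h at 37 C, then loaded with calcium dye for 1 h. Compounds were preincubated 5 min at room temperature before DOI (4 nM solution) was added. Kinetic fluorescence was read for 3 min.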

[11] = target: 5-hydroxytryptamine receptor 2A (Homo sapiens) (UniProt P28223); test: 5-hydroxytryptamine receptor 2A (HTR2A) small molecule agonists, cell-based qHTS assay (AID 1963587); also: nearly all actives have a fitted effect of over 30% in size
Procedure, shortened: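 Kinetic calcium-flux fluorescence (2 min, 1 sec intervals) after compound addition in agonist mode. HTR2A-CHO cells were cultured 18 h, then dye-loaded 1 h at 37 C.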

[12] = target: Muscarinic acetylcholine receptor M1 (Homo sapiens) (UniProt P11229); test: Cholinergic receptor muscarinic 1 (CHRM1) small molecule antagonists, cell-based qHTS assay (AID 1963588); also: nearly all actives have a fitted effect of over 40% in size
Procedure, shortened: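 Compounds were tested at 15 concentrations in three independent runs. Dye-loaded CHRM1-CHO cells were exposed 5 min at room temperature before stimulation by acetylcholine added at 50nM. Intracellular calcium was read kinetically on FDSS for 3 min.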

[13] = cAMP Responsive Elements (CRE) small molecule agonists, cell-based qHTS assay (AID 1963590)
Procedure, shortened: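 Agonist mode: compound added to CRE-bla HEK 293T cells (2,000/well, 18 h after plating) for 3 h at 37 C/5% CO2. Reporter activity detected via FRET beta-lactamase substrate, 2 h room-temperature loading.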

[14] = cAMP Responsive Elements (CRE) small molecule antagonists, cell-based qHTS assay (AID 1963591; active = well fitted inhibition curve with a large enough effect in the signal ratio in the repeat runs, not every such curve was filed as active; the % refers to the signal ratio)
Procedure, shortened: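 Antagonist mode: compounds are added alongside the adenylyl cyclase activator NKH477 (0.25 uM final) to CRE-bla HEK293T cells for 3 h. LiveBLAzer FRET substrate, 2 h at room temperature, reports bla expression.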

[15] = target: Beta-2 adrenergic receptor (Homo sapiens) (UniProt P07550); test: Adrenergic beta2 receptor (ADRB2) small molecule antagonists, cell-based qHTS assay (AID 1963592); also: series mostly up to about 92 µM; nearly all actives have a fitted effect of over 50% in size
Procedure, shortened: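 Assay format: CHO-ADRB2 cells, 18-20hr seeding at 37C/5% CO2, then compound plus 1nM isoproterenol agonist mix for 0.5hr RT. Homogeneous time-resolved fluorescence cAMP detection after 1hr, expressed as 665/615 nm ratio.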

[16] = target: D(2) dopamine receptor (Homo sapiens) (UniProt P14416); test: Dopamine D2 receptor (DRD2) small molecule antagonists, cell-based qHTS assay (AID 1963595; active = well fitted inhibition curve with a large enough effect in the signal ratio in the repeat runs, with a control signal flat; the % refers to the signal ratio)
Procedure, shortened: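 Cells were plated and grown for 24 h at 37 °C. Ro20-1724 (0.1 mM final) went in first, then compound for 10 min. NKH477 (200 nM) with quinpirole (12 nM) followed for 30 min at RT, then HTRF detection reagents for 1 h.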

[17] = p53 small molecule agonists, cell-based qHTS assay: qHTS cell viability counter screen (AID 1963581); also: nearly all actives have a fitted effect of over 45% in size
Procedure, shortened: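 Counter screen read by CellTiter-Glo luminescence (ATP content, 30 min at room temperature), run in the same wells as the beta-lactamase reporter read. HCT-116 p53RE-bla cells saw compounds for 16 h at 37 C.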

[18] = p53 small molecule agonists, cell-based qHTS assay (AID 1963582; active = well fitted activation curve with a large enough effect in the signal ratio in the repeat runs, not every such curve was filed as active; the % refers to the signal ratio)
Procedure, shortened: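 Read-out is beta-lactamase FRET fluorescence after 2 h at room temperature with LiveBLAzer B/G substrate. p53 response element-bla cells were treated 16 h at 37 C with compounds in DMSO, added 5 h after seeding.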

[19] = target: Muscarinic acetylcholine receptor M1 (Homo sapiens) (UniProt P11229); test: Cholinergic receptor muscarinic 1 (CHRM1) small molecule agonists, cell-based qHTS assay (AID 1963589); also: nearly all actives have a fitted effect of over 35% in size
Procedure, shortened: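 Agonist-mode calcium-flux screen: compounds at 15 concentrations, three independent runs, were pin-transferred onto dye-loaded human CHRM1-CHO cells. Fluorescence was then recorded kinetically every second over minutes.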

[20] = target: D(2) dopamine receptor (Homo sapiens) (UniProt P14416); test: Dopamine D2 receptor (DRD2) small molecule agonists, cell-based qHTS assay (AID 1963594); also: nearly all actives have a fitted effect of over 35% in size
Procedure, shortened: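 cAMP accumulation in DRD2-HEK293 cells measured by HTRF after 1 h detection; compounds added 10 min before NKH477 (200nM […]) forskolin-analogue stimulation, 30 min at room temperature, with Ro20-1724 present at 0.1 mM final.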

Measured: Potency

Sequence of Gonadotropin-releasing hormone receptor (Homo sapiens) (P30968 whole entry, looked up): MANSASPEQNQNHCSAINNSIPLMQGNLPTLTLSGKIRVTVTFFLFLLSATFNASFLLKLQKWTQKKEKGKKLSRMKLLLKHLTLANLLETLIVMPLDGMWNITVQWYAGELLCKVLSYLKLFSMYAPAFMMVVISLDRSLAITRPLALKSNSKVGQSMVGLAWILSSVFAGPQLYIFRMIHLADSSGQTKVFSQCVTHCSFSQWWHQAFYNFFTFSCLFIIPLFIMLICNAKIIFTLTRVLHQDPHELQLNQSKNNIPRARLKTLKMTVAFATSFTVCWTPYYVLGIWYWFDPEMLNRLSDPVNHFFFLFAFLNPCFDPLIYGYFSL
Sequence of KiSS-1 receptor (Homo sapiens) (Q969F8 whole entry, looked up): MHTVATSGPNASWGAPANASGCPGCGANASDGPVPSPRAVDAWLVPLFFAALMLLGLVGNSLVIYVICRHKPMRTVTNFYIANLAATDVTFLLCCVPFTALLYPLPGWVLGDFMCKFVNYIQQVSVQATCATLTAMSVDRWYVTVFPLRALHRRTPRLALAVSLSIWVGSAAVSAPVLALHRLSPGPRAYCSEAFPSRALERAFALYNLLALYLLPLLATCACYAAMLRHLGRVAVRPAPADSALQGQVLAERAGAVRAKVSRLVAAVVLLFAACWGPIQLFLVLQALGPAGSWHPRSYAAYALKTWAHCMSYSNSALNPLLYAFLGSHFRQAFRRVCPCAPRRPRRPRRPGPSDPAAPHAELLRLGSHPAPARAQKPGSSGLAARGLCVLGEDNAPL
Sequence of 5-hydroxytryptamine receptor 2A (Homo sapiens) (P28223 whole entry, looked up): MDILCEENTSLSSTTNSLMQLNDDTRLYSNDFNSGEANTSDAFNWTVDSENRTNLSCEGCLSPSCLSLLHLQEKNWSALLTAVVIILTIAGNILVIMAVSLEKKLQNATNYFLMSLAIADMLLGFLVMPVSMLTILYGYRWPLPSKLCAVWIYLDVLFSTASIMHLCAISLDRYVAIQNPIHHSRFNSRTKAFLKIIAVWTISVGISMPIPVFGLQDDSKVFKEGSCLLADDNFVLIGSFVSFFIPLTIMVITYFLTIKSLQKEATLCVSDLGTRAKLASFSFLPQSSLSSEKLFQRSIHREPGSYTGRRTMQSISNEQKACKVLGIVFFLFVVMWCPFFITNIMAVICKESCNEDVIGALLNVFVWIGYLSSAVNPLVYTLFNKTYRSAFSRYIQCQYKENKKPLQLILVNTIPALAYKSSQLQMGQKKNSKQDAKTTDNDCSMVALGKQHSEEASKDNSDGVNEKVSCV
Sequence of Beta-2 adrenergic receptor (Homo sapiens) (P07550 whole entry, looked up): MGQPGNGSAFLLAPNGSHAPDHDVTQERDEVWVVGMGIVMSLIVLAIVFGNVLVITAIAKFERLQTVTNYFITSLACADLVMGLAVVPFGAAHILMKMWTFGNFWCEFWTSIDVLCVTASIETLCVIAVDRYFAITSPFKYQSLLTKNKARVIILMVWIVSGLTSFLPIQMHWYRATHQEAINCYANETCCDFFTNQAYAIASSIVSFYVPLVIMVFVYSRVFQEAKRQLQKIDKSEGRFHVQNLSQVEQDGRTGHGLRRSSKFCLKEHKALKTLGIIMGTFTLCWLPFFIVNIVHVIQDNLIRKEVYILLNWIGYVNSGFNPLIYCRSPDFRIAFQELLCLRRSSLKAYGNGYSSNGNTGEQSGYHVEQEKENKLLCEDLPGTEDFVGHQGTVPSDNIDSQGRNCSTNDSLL
Sequence of Muscarinic acetylcholine receptor M1 (Homo sapiens) (P11229 whole entry, looked up): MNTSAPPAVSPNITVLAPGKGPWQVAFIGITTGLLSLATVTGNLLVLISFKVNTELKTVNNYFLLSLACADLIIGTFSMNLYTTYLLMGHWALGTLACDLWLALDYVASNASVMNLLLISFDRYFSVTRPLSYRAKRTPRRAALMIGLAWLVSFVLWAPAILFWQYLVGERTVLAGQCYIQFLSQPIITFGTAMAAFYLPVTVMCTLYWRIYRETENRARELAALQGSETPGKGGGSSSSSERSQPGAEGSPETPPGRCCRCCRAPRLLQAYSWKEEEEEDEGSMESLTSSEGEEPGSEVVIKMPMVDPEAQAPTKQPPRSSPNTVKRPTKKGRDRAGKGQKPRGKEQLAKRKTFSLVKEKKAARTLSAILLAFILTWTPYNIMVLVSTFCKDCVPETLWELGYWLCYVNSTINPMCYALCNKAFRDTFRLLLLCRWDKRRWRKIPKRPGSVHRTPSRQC
Sequence of D(2) dopamine receptor (Homo sapiens) (P14416 whole entry, looked up): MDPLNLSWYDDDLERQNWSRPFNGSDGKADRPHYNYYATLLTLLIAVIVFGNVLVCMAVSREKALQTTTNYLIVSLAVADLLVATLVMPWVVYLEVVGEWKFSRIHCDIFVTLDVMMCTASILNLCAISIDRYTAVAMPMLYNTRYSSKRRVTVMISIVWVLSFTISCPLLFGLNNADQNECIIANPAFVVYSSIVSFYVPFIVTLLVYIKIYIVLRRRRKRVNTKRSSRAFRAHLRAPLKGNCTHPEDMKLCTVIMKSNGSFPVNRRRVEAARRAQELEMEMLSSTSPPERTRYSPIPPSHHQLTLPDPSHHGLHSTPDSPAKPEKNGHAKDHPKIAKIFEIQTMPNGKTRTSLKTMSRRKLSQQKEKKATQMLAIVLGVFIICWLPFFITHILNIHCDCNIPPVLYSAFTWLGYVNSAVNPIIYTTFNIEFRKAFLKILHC

CC[C@]12CCCN3CCc4c(n(c5ccccc45)[C@@](O)(C(=O)OC)C1)[C@@H]32
not listed: [17] | [18] | [19] | [20]
inactive: all other assays above

CC(CO)CO
not listed: [9] | [13] | [20]
inactive: all other assays above

FC(F)(F)c1ccccc1Cl
not listed: [9]
inactive: all other assays above

CCO[Si](C)(OCC)OCC
not listed: [9] | [14]
inactive: all other assays above

CC(CO)Oc1ccccc1 (stereo not given)
not listed: [9]
inactive: all other assays above

CCC(C(=O)NC(N)=O)c1ccccc1 (stereo not given)
not listed: [9] | [11]
inactive: all other assays above

C=CC(C)CCC=C(C)C (stereo not given)
not listed: [9] | [13]
inactive: all other assays above
